Laboratory results: PubChem BioAssay (NCI)
This is part of a sample that, as a whole, favours compounds with a hit. Of some 83,000 tested, about 20% had one in any assay.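 Growth was measured after 48 h exposure to one concentration of compound in 96-well plates. Values under 10 count as active.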 Unmarked numbers belong to inactive results. Calls of active or inactive are those of the source.

What follows are compounds tested on SK-MEL-2 melanoma (assay: NCI-60 one-dose screen, 48 h (100 = growth as untreated, 0 = no growth, -100 = all killed)). Conditions: 10 µM unless noted.
Procedure: Growth inhibition of the SK-MEL-2 human tumor cell line is measured as a screen for anti-cancer activity. Cells are grown in 96 well plates and exposed to the test compound for 48 hours. Compounds are tested at a single concentration, which is 10^-5 M for most compounds. The reported endpoint is percent growth (GI% or GIPRCNT), where numbers from 0 - 100% represent growth inhibition, and numbers from -100% - 0 represent cell death. For example, a value of 40 represents 60% growth inhibition. A value of 0 means no net growth occurred over the course of the experiment. A value of -40 indicates 40% of cells at the beginning of the experiment died by the end of the experiment. A value of -100 means all cells are dead at the end of the experiment.
NCI-60 Human Tumor Cell Lines Screen was performed using the standard one-dose NCI protocol, which is described in more detail at https://dtp.cancer.gov/discovery_development/nci-60/default.htm.
Compounds with GIPRCNT values below 10 were considered active. Activity score was based on GIPRCNT using the following formula: […]
Score is 0 for GIPRCNT values of 100 or above, 50 for GIPRCNT values of 0, and 100 for GIPRCNT values of -100.

Structure (SMILES)	growth
O=C(CCn1c[n+](CC(=O)c2ccc(-c3ccccc3)cc2)c2ccccc21)Nc1cccc2cccnc12	65.4%
CNC(=O)c1cc(-n2ccc3cc(NC(=O)Nc4ccc(N5CCOCC5)c(C(F)(F)F)c4)ccc32)ccn1	68.8%
CC(=O)N(C)C1CCc2c(sc(NC(=O)c3ccc(C(C)(C)C)cc3)c2C(N)=O)C1 (stereo not given)	103%
NS(=O)(=O)c1ccc(Nc2nc(SCc3ccccc3)nc3ccccc23)cc1	92.4%
C#Cc1nc(C(=O)NCCC(=O)Nc2ccc(NC(=O)c3ccc(/C=C/C(=O)c4nccn4C)cc3)cc2)cs1	100%
N#Cc1c(NC(=O)c2cccc(C(F)(F)F)c2F)sc2c1CCC(=O)C2	5.28% (active)
CC1(C)CC[C@]2(C(=O)N3CCOCC3)CC[C@]3(C)C(=CC[C@@H]4[C@@]5(C)C/C(=C/c6ccccn6)C(=O)C(C)(C)[C@@H]5CC[C@]43C)[C@@H]2C1	82.9%
COc1ccc(N2CCN(C3=C(Cl)C(=O)C(C)=C(C)C3=O)CC2)cc1	106%
CC1=N[C@@H]2CN(C(=O)OC(C)(C)C)C[C@@H]2n2c1cc1ccccc1c2=O	102%
CC[C@H](CO)Nc1ccc2ncc(C#Cc3cncc(C(=O)Nc4ccc(CN5CCN(C)CC5)c(C(F)(F)F)c4)c3)n2n1	-97.7% (active)
COc1cc(OC)c(/C=C/S(=O)(=O)Cc2ccc(OC)c(NCC(=O)NO)c2)c(OC)c1	51.1%
COc1cc(OC)cc(C(=O)Nc2cccc(C#Cc3cccc4[nH]nc(N)c34)c2)c1	-24.2% (active)
COc1ccc2c(c1)c(CC(=O)[Se]CC#N)c(C)n2C(=O)c1ccc(Cl)cc1	39.3%
COc1ccc(Cn2cc3c(c2-c2cc(OC)c(OC)c(OC)c2)CCc2c(CN4CCCC4)noc2-3)cc1	57.1%
O=S(=O)(NCCCNc1nccc(-c2[nH]c(-c3ccccc3)nc2-c2ccc(Cl)c(O)c2)n1)c1cccc2ccccc12	-4.81% (active)
CCCn1cnc2c(c1=N)C(c1ccc(F)cc1)c1sc3c(C)cccc3c1O2 (stereo not given)	52.8%
Cc1nc(-c2ccccc2O)ccc1C(=O)N=Nc1c(O)[nH]c2ccc(Br)cc12	104%
O=C(Cn1cc(-c2ccccc2)nn1)Nc1nc(-c2ccc(Cl)cc2)cs1	103%
CS(=O)(=O)Nc1cc(-c2ccc3ncc(C#N)c(NCc4cccc(F)c4)c3c2)cnc1Cl	-63.4% (active)
O=C(NNc1nc2cc(F)ccc2n2c(CO)ccc12)c1cnccn1	21.7%

Structure (SMILES)	growth
CCN(CC)CCn1c2ccc(O)cc2c2sc3cc(OC)ccc3c(=O)c21	55.6%
O=C(CCn1cc[n+](CC(=O)c2ccc(-c3ccccc3)cc2)c1)Nc1cccc2cccnc12	90.1%
CC(=O)c1ccc(Nc2nc(SCC(C)C)nc(-c3ccccc3)c2C#N)cc1	76.7%
Oc1cccc2ccc(-c3nnc(SCc4ccc(O)c5ncccc45)n3-c3ccccc3)nc12	25.5%
Cc1ccc(-n2cc(/C=N/NC(=O)c3nc(N)n[nH]3)c(-c3ccc(S(C)(=O)=O)cc3)n2)cc1	103%
Cc1ccc(-n2c(/C=C3\C(=O)Nc4ccccc43)ccc2CO)cc1	81%
N#Cc1cccc(NC(=O)c2cc(-c3ccc(F)cc3F)ccc2O)c1	0.79% (active)
COc1cc(-c2nc(SCCC(C)C)nc(NNC(=O)c3ccncc3)c2C#N)cc(OC)c1OC	101%
O=C1CC(=O)N2CSCN(C(c3ccccc3)c3nc4ncncc4[nH]3)C2=N1 (stereo not given)	96.6%
C=CCn1c(SCC(=O)Nc2ccc(C(=O)/C=C/c3ccc(Cl)cc3)cc2)nnc1-c1c[nH]c2ccccc12	88.7%
CS(=O)(=O)Nc1cc(-c2ccc3ncc(C#N)c(N[C@H](CO)c4ccccc4)c3c2)cnc1Cl	10.3%
CC1(C)[C@@H](O)CC[C@]2(C)[C@H]3CC[C@@H]4[C@H]5[C@H](C(=O)/C=C\c6ccncc6)CC[C@]5(O)CC[C@@]4(C)[C@]3(C)CC[C@@H]12	94.9%
CC1(C)[C@@H](O)CC[C@]2(C)[C@H]3CC[C@@H]4[C@H]5[C@H](C(=O)/C=C\c6ccc([N+](=O)[O-])cc6)CC[C@]5(O)CC[C@@]4(C)[C@]3(C)CC[C@@H]12	102%
Cn1ccnc1C(=O)/C=C/c1ccc(CNC(=O)c2ccc(F)cc2)cc1	105%
COc1cc(-c2nc3sccn3c2-c2ccnc(S(C)(=O)=O)n2)ccc1F	96%
O=C1CCC(N2C(=O)c3ccc(NS(=O)(=O)c4ccccc4OC(F)(F)F)cc3C2=O)C(=O)N1 (stereo not given)	83.7%
COc1ccccc1-n1cc(C#N)c(N)c1C(=O)c1ccc(Br)cc1	70.4%
CCCCCc1ccc(S(=O)(=O)Nc2cc(-c3csc(NC(=O)CN4CCN(CCO)CC4)n3)ccc2OC)cc1	94.9%
O=C(CSc1nc2ccccc2c(=O)n1-c1ccccc1)Nc1cccc(C(=O)/C=C/c2ccccc2)c1	100%
CC1(C)CC[C@]2(C(=O)N3CCOCC3)CC[C@]3(C)C(=CC[C@@H]4[C@@]5(C)C/C(=C/c6ccco6)C(=O)C(C)(C)[C@@H]5CC[C@]43C)[C@@H]2C1	103%
